Assay results as given in PubChem BioAssay.
The source made the active and inactive calls.

Assays:
[1] = compounds binding Alexa647 anti-His antibody – biochemical, small-molecule microarray, 635 nm fluorescence, artefact control for SMM control protein annotation, primary screen (AID 1128); conditions: higher = more signal;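 further: score merges feature fluorescence with signal-to-noise for each printed compound spot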
[2] = tested on: Human papillomavirus type 1a E7 protein (residues 1-88); assay: HPV1a E7 small-molecule binders, primary screen, biochemical, small-molecule microarray, residues 1-88, 635 nm (AID 1129); conditions: small-molecule microarray binding, fluorescence 635 nm; higher = more signal
[3] = biological target: Focal adhesion kinase 1 (Homo sapiens) (UniProt Q05397); assay: PTK2 protein binding on printed compound slides – biochemical, small-molecule microarray, 635/667 nm fluorescence, BSA, DTT, primary screen (AID 1130); conditions: 635 nm fluorescence, higher = more signal;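 further: composite of spot emission at 667 nm and signal to noise over triplicate slides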
[4] = tested on: Fibrinogen (Alexa647-labelled); assay: Alexa647-fibrinogen binding to printed small molecules – biochemical, small-molecule microarray, 635/667 nm fluorescence, artefact control for SMM control-protein annotation, profiling panel (AID 1131); conditions: fibrinogen-A647 binding fluorescence, higher = more signal;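 further: z-score merges 667 nm fluorescence with per-spot signal-to-noise over triplicate slides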
[5] = biological target: Follistatin (Homo sapiens) (UniProt P19883); assay: FST protein binding to printed compounds – biochemical, small-molecule microarray, 635/667 nm fluorescence, primary screen (AID 1132); conditions: 635 nm fluorescence, higher = more signal
[6] = biological target: Fibroblast growth factor 2 (Homo sapiens) (UniProt P09038); assay: basic fibroblast growth factor binding to printed compounds – biochemical, small-molecule microarray, 635/667 nm fluorescence, primary screen (AID 1133); conditions: FGF2, fluorescence 635/667, higher = more signal
[7] = JC-1 mitochondrial potential readout, lung cancer cells – cell-based, A549, JC-1 fluorescence, basal, 24 h, 100 nL, profiling panel (AID 1138); conditions: higher = more signal;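 further: A549 lung adenocarcinoma cells under basal conditions with no added stimulus; test concentration not given here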
Lefty1 = Lefty1 protein binding to printed compounds – biochemical, small-molecule microarray, 635/667 nm fluorescence, primary screen (AID 1139); conditions: fluorescence 635/667, higher = more signal
[8] = tested on: wheat germ agglutinin (Triticum aestivum), Alexa647-labelled; assay: Alexa647-WGA lectin binding to printed small molecules – biochemical, small-molecule microarray, 635/667 nm fluorescence, artefact control for SMM control-protein annotation, profiling panel (AID 1140); conditions: WGA-A647 binding, 635 nm fluorescence, higher = more signal;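 further: score merges 667 nm feature emission with signal to noise over triplicate slides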
[9] = biological target: Luciferin 4-monooxygenase (Photinus pyralis) (UniProt P08659); assay: inhibition of purified Photinus pyralis luciferase – biochemical, luminescence, purified enzyme, 2006 set, primary screen (AID 1141); conditions: purified firefly luciferase, SteadyGlo luminescence, 30 min; higher = more signal, called active from +8 up or from −8 down;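 further: cell-free assay with purified firefly luciferase at 100 ng per well in PBS; test concentration not given here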
Sequence of Luciferin 4-monooxygenase (Photinus pyralis) (P08659 whole entry, looked up): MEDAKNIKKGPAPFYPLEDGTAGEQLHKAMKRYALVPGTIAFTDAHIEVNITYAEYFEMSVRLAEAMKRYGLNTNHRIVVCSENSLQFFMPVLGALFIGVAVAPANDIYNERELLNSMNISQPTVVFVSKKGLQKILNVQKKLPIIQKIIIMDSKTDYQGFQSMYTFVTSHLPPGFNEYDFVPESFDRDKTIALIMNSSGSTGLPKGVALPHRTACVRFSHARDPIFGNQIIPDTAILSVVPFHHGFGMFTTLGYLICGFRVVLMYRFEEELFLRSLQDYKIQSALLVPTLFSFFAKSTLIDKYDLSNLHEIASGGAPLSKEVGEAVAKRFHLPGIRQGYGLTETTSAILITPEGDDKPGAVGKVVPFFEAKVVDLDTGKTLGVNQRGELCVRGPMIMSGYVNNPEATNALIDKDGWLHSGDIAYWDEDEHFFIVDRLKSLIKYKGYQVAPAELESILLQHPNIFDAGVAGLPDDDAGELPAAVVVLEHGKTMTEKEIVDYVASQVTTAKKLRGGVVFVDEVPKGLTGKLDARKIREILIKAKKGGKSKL

Sequence of Focal adhesion kinase 1 (Homo sapiens) (Q05397 whole entry, looked up): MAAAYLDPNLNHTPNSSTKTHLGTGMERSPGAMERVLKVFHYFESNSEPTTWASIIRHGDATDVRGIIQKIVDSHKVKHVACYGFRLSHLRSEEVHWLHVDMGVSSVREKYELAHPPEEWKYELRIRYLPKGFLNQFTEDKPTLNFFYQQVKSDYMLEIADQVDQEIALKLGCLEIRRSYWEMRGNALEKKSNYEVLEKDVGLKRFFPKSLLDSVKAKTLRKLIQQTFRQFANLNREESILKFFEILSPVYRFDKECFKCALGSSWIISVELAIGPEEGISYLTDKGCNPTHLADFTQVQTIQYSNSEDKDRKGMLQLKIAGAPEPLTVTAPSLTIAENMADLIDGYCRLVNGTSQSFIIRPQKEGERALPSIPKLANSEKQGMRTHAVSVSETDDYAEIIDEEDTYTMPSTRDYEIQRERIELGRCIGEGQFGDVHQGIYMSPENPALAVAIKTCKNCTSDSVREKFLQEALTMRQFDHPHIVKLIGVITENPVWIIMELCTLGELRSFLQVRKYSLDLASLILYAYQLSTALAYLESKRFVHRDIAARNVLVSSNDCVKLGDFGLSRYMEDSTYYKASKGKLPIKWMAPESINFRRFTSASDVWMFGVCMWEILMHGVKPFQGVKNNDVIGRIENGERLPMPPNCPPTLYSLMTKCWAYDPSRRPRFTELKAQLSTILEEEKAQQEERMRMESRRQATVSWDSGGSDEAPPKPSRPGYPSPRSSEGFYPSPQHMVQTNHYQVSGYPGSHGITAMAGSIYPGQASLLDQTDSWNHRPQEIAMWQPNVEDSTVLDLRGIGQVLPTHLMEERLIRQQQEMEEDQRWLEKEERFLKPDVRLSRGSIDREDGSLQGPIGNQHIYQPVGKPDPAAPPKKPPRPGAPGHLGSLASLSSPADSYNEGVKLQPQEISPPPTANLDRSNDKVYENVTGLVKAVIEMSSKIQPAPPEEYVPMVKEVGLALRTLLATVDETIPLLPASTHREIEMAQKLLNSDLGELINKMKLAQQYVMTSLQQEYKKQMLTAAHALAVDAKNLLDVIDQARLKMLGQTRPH
Sequence of Fibroblast growth factor 2 (Homo sapiens) (P09038 whole entry, looked up): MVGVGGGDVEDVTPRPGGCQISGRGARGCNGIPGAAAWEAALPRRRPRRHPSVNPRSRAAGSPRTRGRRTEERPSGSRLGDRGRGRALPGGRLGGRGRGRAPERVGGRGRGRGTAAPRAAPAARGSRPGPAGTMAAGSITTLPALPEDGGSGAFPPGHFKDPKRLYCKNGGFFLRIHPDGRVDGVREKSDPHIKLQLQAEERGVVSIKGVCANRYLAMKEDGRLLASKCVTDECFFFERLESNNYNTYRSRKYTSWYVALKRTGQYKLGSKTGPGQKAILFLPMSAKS
Sequence of Follistatin (Homo sapiens) (P19883 whole entry, looked up): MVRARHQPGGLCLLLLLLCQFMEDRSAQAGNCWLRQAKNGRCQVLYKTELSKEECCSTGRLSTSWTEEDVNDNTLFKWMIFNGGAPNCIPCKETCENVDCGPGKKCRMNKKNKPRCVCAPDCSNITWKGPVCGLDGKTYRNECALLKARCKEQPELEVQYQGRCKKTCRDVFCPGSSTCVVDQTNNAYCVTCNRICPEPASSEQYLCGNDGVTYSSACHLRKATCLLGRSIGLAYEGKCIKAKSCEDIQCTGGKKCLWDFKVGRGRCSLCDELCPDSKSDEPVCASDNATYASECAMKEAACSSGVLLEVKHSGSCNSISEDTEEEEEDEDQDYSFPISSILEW

Row | Structure (SMILES) | composite z-score [1] | composite z-score [2] | composite z-score [3] | composite z-score [4] | composite z-score [5] | composite z-score [6] | z-score [7] | composite z-score (Lefty1) | composite z-score [8] | z-score [9]
1 | [N-]=[N+]=NCc1ccccc1[C@@H]1OC(c2ccc(OCCCO)cc2)=N[C@]1(Cc1ccccc1N=[N+]=[N-])C(=O)N1CCCCC1 | 1.97 | 1.24 | 0.182 | 0.816 | 0.845 | 0.483 | 0.909 | 0.082 | 0.756 | -1.61 (inactive)
2 | CC1(C)C(=O)C(c2ccccc2)=C2CN3C(=O)N(CCc4ccccc4)C(=O)C3(Cc3ccc(C(F)(F)F)cc3)C=C21 (stereo not given) | 0.478 | 1.21 | 1.32 | 0.414 | 0.376 | -0.729 | 0.37 | -0.285 | 0.57 | 1.24 (inactive)
3 | O=C1NC(=O)C2C1C=CC(C(O)c1ccccn1)N2Nc1ccc(Cl)cc1Cl (stereo not given) | 0.713 | 0.676 | 0.473 | 0.717 | 0.101 | 0.0367 | 1.07 | 0.181 | 1.11 | 0.237 (inactive)
4 | CN(C)CCCCCCNC(=O)[C@@H]1C[C@@H]2C(=O)N[C@@H](CCCCN)C(=O)N2[C@@H]1c1ccc(O)cc1 | 2.6 | 1.33 | 3.73 | 0.957 | 1.54 | 1.6 | -0.742 | 1.66 | 1.73 | 0.307 (inactive)
5 | C=C(CCCC)/C(=C/C[C@H](OC(C)=O)c1ccc(OCCO)cc1)c1cc(C(=O)OC)ccc1OC | 0.124 | 1.04 | 0.667 | 0.046 | 0.935 | 0.103 | 1.78 | 0.929 | 0.775 | -1.69 (inactive)
6 | COc1ccc([Si](C)(C)[C@@H]2[C@@H](CCn3cc([C@H](O)c4ccccc4)nn3)O[C@]3(C(=O)N(Cc4cccc(N5C(=O)c6cccc7cccc5c67)c4)c4ccccc43)[C@H]2C)cc1 | 0.195 | -0.34 | -0.426 | -0.759 | -0.0585 | -0.758 | 0.794 | 0.199 | -0.228 | 0.148 (inactive)
7 | NC(=O)NCC#Cc1ccc2c(c1)[C@]1(C(=O)N2)[C@H](C(=O)N2CCN(c3ncccn3)CC2)[C@H]2C(=O)O[C@H](c3ccccc3)[C@H](c3ccccc3)N2[C@@H]1c1ccc(OCCO)cc1 | 0.0543 | 0.805 | 0.0827 | 0.717 | 1.33 | 0.517 | -1.18 | 0.406 | 0.276 | -0.437 (inactive)
8 | NCCCCCNC(=O)[C@H]1C[C@H]2C(=O)N[C@@H](Cc3ccccc3)C(=O)N2[C@H]1c1ccc(O)cc1 | 1.61 | 0.756 | -0.506 | 0.94 | 1.4 | 0.169 | -0.421 | 0.765 | 0.81 | -1.35 (inactive)
9 | CCCCC=C[C@@H](NC(=O)c1ccccc1)c1ccccc1 | 0.249 | 1.18 | 1.43 | 0.987 | 0.527 | -0.79 | -0.584 | 0.4 | 0.68 | 0.965 (inactive)
10 | C=C(CCCC)C(=O)CC[C@H](OC(=O)c1ccccc1-c1ccccc1C(=O)O)c1ccccc1OCCO | 1.51 | 0.341 | -0.218 | 0.412 | 0.419 | 0.448 | 0.58 | 0.311 | -0.107 | -1.82 (inactive)
11 | Nc1cc(Br)ccc1C(=O)O | 1.28 | 0.319 | 0.5 | 0.777 | 0.181 | 0.372 | 1.28 | -0.0916 | 0.863 | -1.1 (inactive)
12 | CCCC=C(CCC)[C@@H](NC(=O)CCc1ccccc1)c1ccc(C(F)(F)F)cc1 | 0.608 | 1.16 | 0.398 | 0.973 | 0.809 | 0.94 | 3.02 | 0.17 | 0.71 | 1.31 (inactive)
13 | CN(C)C(=O)[C@]1(CCS(=O)(=O)c2ccccc2)N=C(c2ccc(OCCCO)cc2)O[C@@H]1c1ccccc1 | 1.57 | 1.26 | 1.23 | 1 | 1.29 | 0.345 | 0.17 | 0.476 | -0.0414 | 0.396 (inactive)
14 | COCC(=C=CC[C@H](O)c1cccc(OCCO)c1)C[C@H](O)COCc1ccccc1 | 1.09 | 1.11 | 1.24 | -0.749 | 1.21 | 1.23 | -0.177 | 0.88 | -0.41 | -0.496 (inactive)
15 | COc1cccc(/C=C(\C#N)C(=O)Nc2c(C)n(C)n(-c3ccccc3)c2=O)c1 | 0.352 | 0.0072 | 0.268 | 0.85 | 0.346 | 0.365 | 0.697 | 0.363 | 0.713 | 0.109 (inactive)
16 | CN(C)C(=O)[C@@]1(Cc2ccccc2)COC(c2ccc(OCCCO)cc2)=N1 | 0.468 | 0.672 | 0.292 | 0.414 | -0.13 | -0.0827 | 1.18 | -1.51 | 0.298 | -2.68 (inactive)
17 | CN1C(=O)C2C=CC(C(O)c3cc(C(F)(F)F)cc(C(F)(F)F)c3)N(Nc3ccccc3)C2C1=O (stereo not given) | 0.581 | 0.737 | 0.99 | -0.35 | -0.101 | -0.419 | 0.587 | 0.302 | 0.225 | 0.787 (inactive)
